FMDV FLuc: shows antiviral activity against foot and mouth disease virus. FMDV antiviral cell assay, firefly luciferase signal. Potency, µM (highest dose often 57.5 µM), for inactives: at the top dose activity change, negative = inhibition, hits mostly inhibitors. 0.23% of 120,000 active. AID 1745856; further: nearly all actives have a fitted effect of over 60% in size
FMDV RLuc: shows antiviral activity in FMDV Renilla assay. 0.32% of 120,000 active. Potency, µM (top dose mostly 57.5 µM), inactives show top-dose activity change, negative = inhibition, most hits filed as inhibitors. FMDV replicon cells, Renilla luciferase signal; further: nearly all actives have a fitted effect of over 55% in size
An asterisk follows results filed as active; [ ] = remark or other dose. Only some compounds are listed: those with a hit (about 0.51% of all), similar ones and a draw of the others. The call rests on the fitted dose curve. On the % scale 0 is the no-effect control and ±100 the full control effect; potency means the concentration at half of the fitted maximal effect.

Results for Cc1ccc2oc(C(=O)N3CCC(c4nc5ccccc5s4)CC3)c(C)c2c1 ?
FMDV FLuc: -6%; FMDV RLuc: -16%

Results for O=S1(=O)C=CC2ON=C(c3c(Cl)cccc3Cl)C21 (stereo not drawn) ?
FMDV FLuc: inconclusive; FMDV RLuc: 32µM*

What do the screens show for `CC(=O)c1cccc(NS(=O)(=O)c2ccc(-c3cnc(C4CC4)o3)cc2)c1`?
FMDV FLuc: 8.9µM*; FMDV RLuc: -21%

Results for Cc1cccc(Cn2c(NCCCO)nc3c2c(=O)n(C)c(=O)n3C)c1 ?
FMDV FLuc: -7%; FMDV RLuc: 5%

How did COc1cc(C)ccc1Oc1ccc(NC(=O)c2ccc3c(c2)NC(=O)CS3)cn1 do in these assays?
FMDV FLuc: inconclusive; FMDV RLuc: 25µM*

Results for COc1nc(C(=O)NC2(c3ccccc3)CCC2)cc2ccccc12 ?
FMDV FLuc: inconclusive; FMDV RLuc: 4.5µM*

Results for O=C(CCCCl)Nc1ncc(Cc2cccc(Cl)c2)s1 ?
FMDV FLuc: 0%; FMDV RLuc: 12%

Results for COC(C)C(=O)NC(C)c1ccc2c(c1)CCC(=O)N2 (stereo not drawn) ?
FMDV FLuc: 0%; FMDV RLuc: 8%

How did COc1ccc(-n2nnnc2C2CCN(S(=O)(=O)c3ccc(F)cc3Cl)CC2)cc1 do in these assays?
FMDV FLuc: -1%; FMDV RLuc: -1%

What do the screens show for `COc1ccc(/C=C(/C#N)C(=O)C(C)C)cc1O`?
FMDV FLuc: 10%; FMDV RLuc: 10%

How did Cc1nc(/C=C/c2ccc(Cl)cc2)sc1C(=O)O do in these assays?
FMDV FLuc: 0.89µM*; FMDV RLuc: 12%

What do the screens show for `COC(=O)C(C)NC(=O)c1ccc(COC(C)=O)cc1` (stereo not drawn)?
FMDV FLuc: 26%; FMDV RLuc: 3%

How did CC1CCCCC1NC(=O)c1ccc(-c2ccccc2)cc1 (stereo not drawn) do in these assays?
FMDV FLuc: 76%; FMDV RLuc: -6%[1.06 µM]

What do the screens show for `CCC(C)S(=O)(=O)c1oc(-c2cccs2)nc1S(=O)(=O)c1ccccc1` (stereo not drawn)?
FMDV FLuc: 32µM*; FMDV RLuc: -5%

What do the screens show for `O=C(/C=C/N1CCC(CCCC2CCN(/C=C/C(=O)C(F)(F)F)CC2)CC1)C(F)(F)F`?
FMDV FLuc: inconclusive; FMDV RLuc: 10µM*

Results for N#C/C(=C/c1ccc(F)c(F)c1)C(=O)Nc1ccc(Oc2ccc(NC(=O)/C(C#N)=C\c3ccc(F)c(F)c3)cc2)cc1 ?
FMDV FLuc: -10%; FMDV RLuc: 81%

What do the screens show for `CCCCCOc1ccc2c(C)c(CCCCC)c(=O)oc2c1`?
FMDV FLuc: 5%; FMDV RLuc: 0%

Results for CC(C)=CC(=O)Nc1ccc(OC2CCCC2)cc1 ?
FMDV FLuc: 0%; FMDV RLuc: 10%

How did Cc1ccc(C)c(N2CCN(C(=O)Cn3c(C)c4cnn(-c5ccccc5)c(=O)c4c3C)CC2)c1 do in these assays?
FMDV FLuc: 25µM*; FMDV RLuc: 22µM*

How did O=C(c1n[nH]c(=O)c2ccccc12)N1CCCC1c1ccc2c(c1)OCCCO2 (stereo not drawn) do in these assays?
FMDV FLuc: -2%; FMDV RLuc: -9%

What do the screens show for `N#C/C(=C\c1ccc(OCc2ccc(C#N)cc2)cc1)c1nc2ccccc2[nH]1`?
FMDV FLuc: -10%; FMDV RLuc: 4µM*

How did O=C(c1ccnc(Cl)c1)N1CCC(c2nc3cc(C(F)(F)F)ccc3s2)CC1 do in these assays?
FMDV FLuc: 11µM*; FMDV RLuc: inconclusive

Results for N#CC1(NC(=O)CSCc2ccc(Cl)cc2)CCCCCC1 ?
FMDV FLuc: 24%; FMDV RLuc: 56%

What do the screens show for `COc1ccc2c(C)c(CCC(=O)NCc3ccc(S(=O)(=O)N(C)C)cc3)c(=O)oc2c1`?
FMDV FLuc: -6%; FMDV RLuc: -16%

Results for CCN(CC)c1nc2ccccc2nc1C(=O)Nc1cc(OC)cc(OC)c1 ?
FMDV FLuc: 2%; FMDV RLuc: 15%

What do the screens show for `O=C(Nc1nc(-c2ccc(Cl)cc2)cs1)c1ccc(CN2CCOCC2)cc1`?
FMDV FLuc: 14µM*; FMDV RLuc: inconclusive

What do the screens show for `O=C(Nc1ccnn1Cc1ccccc1)c1cc(=O)c2cc(Cl)ccc2o1`?
FMDV FLuc: -17%; FMDV RLuc: -7%

What do the screens show for `COCCCNc1nc2ccccc2nc1N(C)S(=O)(=O)c1ccc(C)cc1`?
FMDV FLuc: -14%; FMDV RLuc: 0%

How did CN(CCC#N)C(=O)CSc1ncc(-c2ccc(Cl)cc2)o1 do in these assays?
FMDV FLuc: 151%; FMDV RLuc: -1%

Results for CCS(=O)(=O)N1CCc2cc(C(=O)Nc3ccc(C)c(Cl)c3)ccc21 ?
FMDV FLuc: 96%; FMDV RLuc: 22%

Results for CC(C)(C)c1ccc(NC(=O)c2cccc(CN3CCCC3=O)c2)cc1 ?
FMDV FLuc: inconclusive; FMDV RLuc: 28µM*

How did CC(C)(C)NC(=O)CC1(C(=O)NCc2ccc(F)cc2)CCCC1 do in these assays?
FMDV FLuc: inconclusive; FMDV RLuc: -15%[1.06 µM]

Results for CCn1nc(C(=O)Nc2ncc(C)s2)c2ccccc2c1=O ?
FMDV FLuc: 14%; FMDV RLuc: 10%

Results for COc1ccc2cnn(CC(=O)Nc3cccc4ccccc34)c(=O)c2c1OC ?
FMDV FLuc: 5%; FMDV RLuc: 1%

What do the screens show for `CC1CCCCN1CC(=O)NC(=O)NCc1cccs1` (stereo not drawn)?
FMDV FLuc: 167%; FMDV RLuc: 116%

What do the screens show for `CCOc1ccc(C(=O)Nc2ccc3nc(SCC(=O)N(C)c4ccccc4)sc3c2)cc1`?
FMDV FLuc: 7.9µM*; FMDV RLuc: inconclusive

Results for C/C=C/CN(Cc1ccco1)Cc1cccs1 ?
FMDV FLuc: 0%; FMDV RLuc: 8%

Results for Cc1ccc2c(c1)c(/C=C/c1cc[n+](C)cc1)c(C)n2C ?
FMDV FLuc: inconclusive; FMDV RLuc: 8.9µM*

How did O=C(Cn1c(=O)c2c(ncn2Cc2ccco2)n(Cc2ccccc2)c1=O)N1CCNC1=O do in these assays?
FMDV FLuc: 9%; FMDV RLuc: 2%

What do the screens show for `Cc1ccccc1C(=O)Nc1ccc2nc(SCC(=O)N(C)c3ccccc3)sc2c1`?
FMDV FLuc: -21%; FMDV RLuc: -1%

What do the screens show for `c1c[nH]c(-c2ccn[nH]2)c1`?
FMDV FLuc: 56%; FMDV RLuc: -1%

Results for Nc1nccnc1C(=O)NCc1ccccc1 ?
FMDV FLuc: 22%; FMDV RLuc: 10%

How did CCn1c2c(c(=O)n3ncc(C(=O)Nc4ccc(F)c(Cl)c4)c13)CN(Cc1ccc(OC)cc1)CC2 do in these assays?
FMDV FLuc: -8%; FMDV RLuc: -4%

What do the screens show for `CN(CC(=O)Nc1ccc(OC(F)(F)F)cc1)S(=O)(=O)c1ccc2c(c1)CCC(=O)N2`?
FMDV FLuc: 22µM*; FMDV RLuc: inconclusive

What do the screens show for `CCN1CCN(c2oc(-c3ccc(F)cc3)nc2C#N)CC1`?
FMDV FLuc: 22%; FMDV RLuc: 3%

What do the screens show for `COc1cc(C2CC(=O)Nc3c2sc(C(=O)O)c3-c2ccc(F)cc2)cc(OC)c1OC` (stereo not drawn)?
FMDV FLuc: -3%; FMDV RLuc: 0%

What do the screens show for `CCc1c(C)sc(NC(=O)C(F)(F)C(F)(F)C(F)(F)F)c1C#N`?
FMDV FLuc: inconclusive; FMDV RLuc: 10µM*

Results for Cc1ccccc1C(=O)N1CCN(c2ccc(NC(=O)c3ccc4c(c3)OCCO4)cc2)CC1 ?
FMDV FLuc: inconclusive; FMDV RLuc: 16µM*

What do the screens show for `COc1ccc(C)cc1NC(=O)Cn1c(=O)oc2cc(S(=O)(=O)N3CCCCC3)ccc21`?
FMDV FLuc: 11%; FMDV RLuc: 13%

Screening results (PubChem)
